This note sets out measurements from PubChem BioAssay (NCATS).

Records with an inconclusive call do not appear. The source made the active and inactive calls. Unless noted, calls come from the whole dose curve; as a rule, active = well fitted curve in the direction sought with a large enough effect; inconclusive = small, poorly fitted or top-dose-only effect, or another doubt; inactive = no such curve, though single readings can be large; an effect the other way counts as inactive or inconclusive.

Test [1] is described as follows: Cell Viability - SH-SY5Y (AID 544).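 Note: 0% = DMSO alone and -100% = 100 µM tamoxifen; nearly all actives have a fitted effect of over 55% in size.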 Particulars: SH-SY5Y neuroblastoma cell viability; viability change, negative = cytotoxic: at 92.2 µM (top of the series). Summed up:
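SH-SY5Y human neuroblastoma cells (1500/well) incubated 5 h, then compound-treated 40 h at 37 °C in complete medium. Viability read as intracellular ATP by CellTiter-Glo luminescence after 20 min; AC50 from Hill-equation fits of qHTS concentration-response.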

The nature of test [2]: Cell Viability - Renal Proximal Tubule (AID 545).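 Note: 0% = DMSO only and -100% = 100 µM tamoxifen; nearly all actives have a fitted effect of over 40% in size.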 In short, it runs like this: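 Viability taken as intracellular ATP (CellTiter-Glo luminescence) after 40 hr, 37 °C compound treatment of primary proximal tubule cells from rat kidney, 1000 cells/well; Hill-equation fits of qHTS concentration-response data gave AC50.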
The target in test [3] is Cytochrome P450 3A4 (Homo sapiens) (UniProt P08684). The test can be described thus: qHTS Assay for Inhibitors and Substrates of Cytochrome P450 3A4 (AID 884). Note: % is set by controls: 0 for no effect and ±100 for the full control effect; nearly all actives have a fitted effect of over 50% in size. Summed up:
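20 nM human CYP3A4 with 25 uM Luciferin-PPXE (at KM) in 200 mM KPO4, preincubated 10 min with compound; NADPH regeneration started a 60 min RT reaction. Luciferin detected by luminescence, normalized to 57 uM ketoconazole as full inhibition.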
(In qHTS, concentration-response curves come from the screen itself.)

Test [4] in a line: Cell Viability - LYMP2-001 (AID 921).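 Note: 0% = DMSO only and full inhibition = tetraoctylammonium bromide control wells; nearly all actives have a fitted effect of over 70% in size.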 Summed up: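 Cellular ATP loss read by luciferase luminescence after 24 h compound exposure at 37 C in complete medium. LYMP2-001 lymphoblastoid cells, 2500/well; qHTS concentration-response data fitted with Hill equation for AC50.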
Test [5] can be described thus: Cell Viability - LYMP2-003 (AID 965).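 Note: cells exposed to compounds for 24 h before reading; 0% = DMSO only and full effect = 92 µM tetraoctylammonium bromide; nearly all actives have a fitted effect of over 50% in size.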 Summed up:
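CellTiter-Glo luminescence quantified ATP loss after 24 h compound treatment of LYMP2-003 lymphoblastoid cells at 37 C. Titration series were fitted with the standard Hill equation to give AC50.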

Test [6] can be described thus: Cell Viability - LYMP2-015 (AID 971).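 Note: 0% = DMSO only and full effect = 92 µM tetraoctylammonium bromide; nearly all actives have a fitted effect of over 55% in size.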 In short, it runs like this:
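LYMP2-015 human lymphoblastoid cells (2500/well) in complete medium, compound-treated 24 h at 37 C; viability read as cellular ATP by CellTiter-Glo luminescence after 30 min at room temperature. AC50 from Hill-equation fits of qHTS concentration-response data.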

A short description of test [7]: Cell Viability - LYMP2-019 (AID 973).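 Note: 0% = DMSO alone and full effect = 92 µM tetraoctylammonium bromide; nearly all actives have a fitted effect of over 55% in size.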 Summed up:
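Human lymphoblastoid LYMP2-019 cells (2500/well) preincubated 5 h at 37 C, then treated 24 h at 37 C in complete medium. Viability by CellTiter-Glo ATP luminescence after 30 min at room temperature; AC50 from Hill fits.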

Test [8] can be described thus: Cell Viability - LYMP2-002 (AID 977).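 Note: plate controls were DMSO only for no effect and 92 µM tetraoctylammonium bromide for full effect.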 In short, it runs like this:
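Luminescent ATP readout (CellTiter-Glo, 30 min room temperature) after 24 h compound exposure at 37 C of a human lymphoblastoid line, 2500 cells/well. AC50 values derived by standard Hill fitting of qHTS concentration-response data.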

The nature of test [9]: Cell Viability - LYMP2-008 (AID 980). Note: % is set by controls: 0 for no effect and ±100 for the full control effect; nearly all actives have a fitted effect of over 60% in size. Summed up:
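LYMP2-008 lymphoblastoid cells (2500/well) plated 5 h, then treated 24 h at 37 C in complete medium. Viability read as intracellular ATP by CellTiter-Glo luminescence after 30 min at room temperature; AC50 from Hill fits.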

Test [10] in a line: Cell Viability - LYMP2-010 (AID 981). Note: % is set by controls: 0 for no effect and ±100 for the full control effect; nearly all actives have a fitted effect of over 55% in size. Summed up: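 Human lymphoblastoid LYMP2-010 cells (2500/well) treated 24 h at 37 C in complete medium; viability read as intracellular ATP by CellTiter-Glo luminescence. AC50 from Hill fits of concentration-response data; tetraoctylammonium bromide positive control.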
Test [11] can be described thus: Cell Viability - LYMP2-012 (AID 982).
Test [12] in a line: Cell Viability - LYMP2-020 (AID 986). In short, it runs like this:
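Human lymphoblastoid LYMP2-020 cells (2500/well) preincubated 5 h at 37 C, then treated 24 h at 37 C. Viability measured as intracellular ATP by CellTiter-Glo luminescence after 30 min at room temperature; AC50 from Hill fits.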

Test [13] can be described thus: Cell Viability - LYMP2-022 (AID 987). In short, it runs like this: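 LYMP2-022 lymphoblastoid cells (2500/well, complete medium) were treated with compounds for 24 hours at 37 C; intracellular ATP was then read by CellTiter-Glo luminescence after 30 min at room temperature. AC50 values were derived from Hill-equation fits.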
A short description of test [14]: Cell Viability - LYMP1-002 - Assay at 40 hr (AID 994).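 Note: 0% = DMSO only and full inhibition = 92 µM tetraoctylammonium bromide; nearly all actives have a fitted effect of over 60% in size.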 Summed up:
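LYMP1-002 human lymphoblastoid cells (2500/well, complete medium) were treated with compounds for 40 hr at 37 C. Intracellular ATP was measured by CellTiter-Glo luminescence, and AC50 values came from Hill-equation fits of concentration-response data; tetraoctylammonium bromide was the positive control.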

Test [15] in a line: qHTS assay for small molecule agonists of retinoid X receptor alpha signaling (AID 588544). Particulars: HEK293T RXRa-UAS-bla, beta-lactamase reporter, 18 h; 530 nm emission.
A short description of test [16]: qHTS assay for small molecule antagonists of retinoid X receptor alpha signaling (AID 588546; active = well fitted inhibition curve with a large enough effect in the signal ratio, with a control signal flat, not every such curve was filed as active; the % refers to the signal ratio;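 note: cells stimulated with 9-cis-retinoic acid as agonist; % is set by controls: 0 for no effect and ±100 for the full control effect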). Particulars: HEK293T RXRa-UAS-bla, beta-lactamase ratio, antagonist mode; measured here: W530 green channel, cytotoxicity proxy. In short, it runs like this:
(§1)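 Beta-lactamase reporter inhibition, read as CCF4 fluorescence ratio (ex 405, em 460/530 nm) after 2 h at RT. HEK293T UAS-bla cells, 2500/well, were stimulated with 9-cis-RA at 500 or 100 nM final alongside test compound for 18 h at 37 C.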

For test [17], the target named is Retinoic acid receptor RXR-alpha (Homo sapiens) (UniProt P19793). Described as above. The note with it: HEK293T RXRa-UAS-bla, beta-lactamase ratio, antagonist mode. Summed up:
as §1

The target in test [18] is Tumor necrosis factor (Homo sapiens) (UniProt P01375). The test can be described thus: qHTS assay to identify small molecules that stimulate Tumor Necrosis Factor-alpha (TNF-alpha) secretion (AID 651757; active = well fitted curve in the direction sought with a large enough effect in the signal ratio; the % refers to the signal ratio; note: 0% is about no effect). In short, it runs like this:
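THP-1 cells (3000/well) exposed to compounds 17 hrs at 37 C. Secreted TNF-alpha detected by HTRF with cryptate- and XL665-labeled anti-TNF-alpha antibodies after 3 hr at room temperature.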

Test [19] is described as follows: qHTS assay for small molecule antagonists of the retinoid-related orphan receptor gamma (ROR-gamma) signaling pathway - cell viability counter screen (AID 720652; active = well fitted curve in the direction sought with a large enough effect in the repeat runs; an effect the other way counts as inactive or inconclusive;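 note: CHO reporter cells with doxycycline-induced ROR-gamma expression; compound exposure lasted 16 hr before ATP read; % is set by controls: 0 for no effect and ±100 for the full control effect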). In short, it runs like this: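 CHO cells carrying TET-inducible ROR and RORE-luciferase reporter, plated 5 hr, then dosed with compound plus doxycycline. After 16 hr at 37 C, viability read as intracellular ATP by CellTiter-Glo luminescence.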

The nature of test [20]: Cell Viability - N2a (AID 540).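 Note: plate controls were DMSO alone for no effect and tamoxifen control for full effect; nearly all actives have a fitted effect of over 45% in size.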 The note with it: N2a mouse neuroblastoma cell viability; activity change, negative = cytotoxicity: at 92.2 µM (top of the series). In short, it runs like this:
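Mouse neuroblastoma N2a cells, 1500/well, exposed to compounds 40 h at 37 °C in complete medium. Viability measured as cellular ATP by CellTiter-Glo luminescence; AC50 from Hill fits of concentration-response.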

Chain of Cytochrome P450 3A4 (Homo sapiens) (P08684 whole entry, looked up): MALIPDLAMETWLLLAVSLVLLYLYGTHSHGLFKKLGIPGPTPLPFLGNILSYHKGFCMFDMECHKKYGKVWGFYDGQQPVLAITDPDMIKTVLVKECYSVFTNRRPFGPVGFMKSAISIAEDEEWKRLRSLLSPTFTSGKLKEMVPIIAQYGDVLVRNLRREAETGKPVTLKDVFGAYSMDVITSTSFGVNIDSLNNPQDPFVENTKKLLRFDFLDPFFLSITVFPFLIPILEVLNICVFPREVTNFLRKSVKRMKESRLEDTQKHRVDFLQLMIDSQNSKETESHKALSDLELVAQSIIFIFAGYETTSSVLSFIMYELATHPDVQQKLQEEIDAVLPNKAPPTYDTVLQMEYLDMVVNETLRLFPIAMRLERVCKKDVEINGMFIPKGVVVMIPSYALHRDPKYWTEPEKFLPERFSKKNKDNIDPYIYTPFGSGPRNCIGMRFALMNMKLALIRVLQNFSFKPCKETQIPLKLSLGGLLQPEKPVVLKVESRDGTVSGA
Chain of Retinoic acid receptor RXR-alpha (Homo sapiens) (P19793 whole entry, looked up): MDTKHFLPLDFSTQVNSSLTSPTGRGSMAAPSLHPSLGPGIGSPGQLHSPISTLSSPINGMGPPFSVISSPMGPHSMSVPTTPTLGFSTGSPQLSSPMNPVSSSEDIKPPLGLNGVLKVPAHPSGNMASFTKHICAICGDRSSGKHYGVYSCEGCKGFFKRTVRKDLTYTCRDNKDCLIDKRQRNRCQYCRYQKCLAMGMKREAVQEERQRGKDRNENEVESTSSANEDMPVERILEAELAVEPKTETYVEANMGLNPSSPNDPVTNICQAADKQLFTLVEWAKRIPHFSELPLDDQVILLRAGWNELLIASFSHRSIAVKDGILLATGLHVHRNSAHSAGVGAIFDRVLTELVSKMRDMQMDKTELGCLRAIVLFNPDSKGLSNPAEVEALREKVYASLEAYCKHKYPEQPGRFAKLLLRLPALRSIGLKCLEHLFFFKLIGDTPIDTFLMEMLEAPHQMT
Chain of Tumor necrosis factor (Homo sapiens) (P01375 whole entry, looked up): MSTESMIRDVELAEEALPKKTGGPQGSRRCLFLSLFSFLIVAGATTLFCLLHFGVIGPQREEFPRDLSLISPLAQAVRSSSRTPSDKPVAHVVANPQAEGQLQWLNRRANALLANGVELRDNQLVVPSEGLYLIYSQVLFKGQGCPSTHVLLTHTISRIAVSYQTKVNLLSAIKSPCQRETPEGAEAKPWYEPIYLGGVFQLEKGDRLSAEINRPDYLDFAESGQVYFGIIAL

For the compound `Oc1ccc(Cl)c(Cl)c1`, the Potency entry in test [1], in [3], in [4], in test [5], in [6] and in [7] was “inactive” throughout. Also, the Potency entry in test [8], in test [9], in test [10], in test [11], in [12] and in [13] was “inactive” throughout. In addition, the Potency result in [14] and in [19] was “inactive” each time. Further, the result in test [2] and in [18] was inactive. In addition, the max response in test [15] was -8.76%; in [16], -0.477%; in [17], -1% (inactive).

For the compound `CCOC(=O)C1OC1(C)c1ccccc1` (configuration not stated), the Potency entry in test [20], in test [1], in test [3], in [4], in [5] and in test [6] was “inactive” throughout. Besides, the Potency result in [7], in [8], in [9], in test [10], in test [11] and in test [12] was “inactive” each time. Besides, the Potency entry in test [13], in test [14] and in [19] was “inactive” in each case. Also, the result in test [2] and in test [18] was inactive. Moreover, the max response in test [15] is -8.71%; in [16] it was 1.36%; in test [17] it was -0.211% (inactive).

Consider `Nc1cc(Cl)cc(Cl)c1`, for which the Potency entry in test [20], in test [1], in test [4], in test [5], in [6] and in test [7] was “inactive” throughout. The Potency result in test [8], in [9], in test [10], in test [11], in test [12] and in test [13] was “inactive” each time. Further, the Potency entry in test [14] and in test [19] was “inactive” throughout. Moreover, the result in [2] and in test [18] was inactive. Moreover, the max response in test [15] was -17%; in test [16], -5.15%; in [17], 0.872% (inactive).

`CN(C)N=O`: the Potency entry in test [20], in [1], in test [3], in [4], in [6] and in [7] was “inactive” throughout. Further, the Potency entry in [8], in [9], in test [10], in test [11], in test [12] and in test [13] was “inactive” each time. Further, the Potency result in [14] and in [19] was “inactive” throughout. For the same compound, the compound was called inactive in test [2] and in [18]. The max response is -8.99% in test [15], 1.95% in [16] and -0.776% (inactive) in test [17].

With `CCN(CC)CCO`, the Potency result in test [20], in test [1], in test [3], in test [4], in test [5] and in test [6] was “inactive” in each case. In addition, the Potency entry in test [7], in test [8], in test [9], in test [10], in test [11] and in test [12] was “inactive” each time. Also, the Potency result in [13], in test [14] and in [19] was “inactive” throughout. For the same compound, the compound was classed as inactive in test [2] and in test [18]. Also, the max response in test [15] was -4.75%; in test [16], 3.45%; in test [17] it was 35.6% (inactive).

Take `CCCCCC[N+](=O)[O-]`: the Potency entry in test [20], in test [1], in test [3], in test [4], in [5] and in [6] was “inactive” each time. Moreover, the Potency entry in test [7], in test [8], in [9], in test [10], in test [11] and in test [12] was “inactive” in each case. Besides, the Potency entry in test [13], in test [14] and in [19] was “inactive” each time. For the same compound, the outcome in [2] and in test [18] was inactive. Further, the max response was -16.5% in test [15], -11.1% in test [16] and -13.3% (inactive) in [17].

Regarding `ClCc1ccccc1`, the Potency result in test [20], in [1], in test [3], in test [4], in test [5] and in test [6] was “inactive” in each case. Further, the Potency result in [7], in [8], in [9], in [10], in test [11] and in test [12] was “inactive” each time. Also, the Potency entry in test [13], in test [14] and in test [19] was “inactive” in each case. The result in test [2] and in test [18] was inactive. Also, the max response in test [15] was -0.901%; in test [16] it was -2.86%; in [17], 6.84% (inactive).
